Bioassay records deposited in PubChem by National Center for Advancing Translational Sciences (NCATS).
In the library only some 7.4% were active in any assay of this set; here they are far more common.
SMN2 splice enh: qHTS Assay for Enhancers of SMN2 Splice Variant Expression; HEK293 SMN2-luciferase splicing reporter, luminescence, 30-36 h; Potency, µM (series often up to 46.1 µM), without a hit: at the highest dose activity change, positive = activation, most hits filed as activators; 2.8% of 210,000 active; AID 1458, 2008; further: % of control where 0% means no effect; nearly all actives have a fitted effect of over 55% in size
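qHTS luciferase splicing reporter: luminescence rises when SMN2 exon 7 is included in transfected HEK293 cells. Compound exposure lasted 30-36 h at 37C, with 4.5 mM final sodium butyrate as control, followed by a ONE-Glo read.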
NPC1 prom act: qHTS Assay for NPC1 Promoter Activators. Huh7 NPC1 promoter luciferase reporter, 24 h. Potency, µM (series often up to 9.22 µM), for the others: at the highest dose activation, actives largely listed as activators. 2.4% of 320,000 active. AID 485313, 2010; further: % of control where 0% means no effect; nearly all actives have a fitted effect of over 60% in size
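Quantitative HTS used a cell-based reporter: Huh7 cells stably bearing the NPC1 promoter upstream of luciferase were treated with compounds for 24 h, and promoter activation was read as luminescence.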
FLuc counter: qHTS profiling assay for firefly luciferase inhibitor/activator using purifed enzyme and Km concentrations of substrates (counterscreen for miR-21 project); Luciferin 4-monooxygenase (Photinus pyralis), P08659; purified FLuc, Km substrates, luminescence inhibition; Potency, µM (doses to about 57.5 µM), inactives show at the top dose activity change, negative = inhibition, most hits filed as inhibitors; 6.9% of 360,000 active; AID 588342, 2011;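 further: plate controls were vehicle for no effect and reference inhibitor for full effect; nearly all actives have a fitted effect of over 55% in size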
Target sequence (P08659 whole entry, looked up): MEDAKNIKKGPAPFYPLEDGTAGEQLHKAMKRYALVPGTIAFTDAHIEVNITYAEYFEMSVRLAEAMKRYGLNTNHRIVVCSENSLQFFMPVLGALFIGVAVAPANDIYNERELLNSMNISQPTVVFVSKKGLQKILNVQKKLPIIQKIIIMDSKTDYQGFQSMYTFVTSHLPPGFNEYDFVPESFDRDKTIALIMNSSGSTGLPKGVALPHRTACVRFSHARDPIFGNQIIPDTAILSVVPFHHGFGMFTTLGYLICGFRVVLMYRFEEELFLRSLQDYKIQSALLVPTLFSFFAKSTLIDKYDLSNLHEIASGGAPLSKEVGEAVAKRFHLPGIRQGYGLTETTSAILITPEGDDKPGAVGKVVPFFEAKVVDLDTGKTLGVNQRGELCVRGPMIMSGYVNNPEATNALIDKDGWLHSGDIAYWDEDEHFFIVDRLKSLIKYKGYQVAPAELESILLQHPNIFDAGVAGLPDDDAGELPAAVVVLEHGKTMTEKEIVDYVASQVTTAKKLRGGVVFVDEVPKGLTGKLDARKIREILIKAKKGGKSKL
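Purified P. pyralis luciferase (10nM final) with 10uM D-luciferin and 10uM ATP (Km levels) in 50mM Tris acetate pH 7.5, 10mM Mg acetate, 0.01% Tween-20, 0.05% BSA; qHTS 6-point titration, ~60 µM downward; luminescence read.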
Rab9 promoter act: qHTS Assay for Rab9 Promoter Activators | AID 485297, 2010 | 2.8% of 320,000 active | Huh7 Rab9 promoter-luciferase reporter, luminescence, 24 h | Potency, µM (top dose mostly 9.22 µM), for inactives: top-dose activation, negative = inhibition, hits mostly activators; further: % of control where 0% means no effect; nearly all actives have a fitted effect of over 60% in size
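Cells were plated at 1500 per well in reduced-serum medium with 10% FBS and left 2 h. Compound in DMSO was then added for 24 h at 37 °C. Reporter signal was read by luminescence after 10 min with luciferase detection reagent.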
ELG1 genotoxic: qHTS screen for small molecules that induce genotoxicity in human embryonic kidney (HEK293T) cells expressing luciferase-tagged ELG1. HEK293T ELG1-luciferase reporter, luminescence, 16 h. Potency, µM (series often up to 46 µM), without a hit: at the highest dose activity change, positive = activation, hits mostly activators. 1.3% of 330,000 active. AID 504466, 2011; further: % of control where 0% means no effect; nearly all actives have a fitted effect of over 60% in size
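Step 1: seed 2,000 HEK293T ELG1-luciferase cells per well. Step 2: add compound or DMSO, incubate 16 hr at 37 °C. Step 3: ONE-Glo, 30 min at room temperature, read luminescence.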
Active calls of the source: *. The call rests on the fitted dose curve; in most records, active means well fitted curve in the direction sought with a large enough effect; inconclusive means small, poorly fitted or top-dose-only effect, or another doubt; inactive means no such curve, though single readings can be large; an effect the other way counts as inactive or inconclusive. Potency means the concentration at half of the fitted maximal effect.

Results for O=C(COc1ccc2oc(-c3ccccc3)cc(=O)c2c1)NCc1ccco1 ?
SMN2 splice enh: -26.6%; NPC1 prom act: 6.0%; FLuc counter: 2.39µM*; Rab9 promoter act: inconclusive; ELG1 genotoxic: 15.6%

How did O=C(Nc1ccc(Cl)c(Cl)c1)c1ccccc1 do in these assays?
NPC1 prom act: 3.16µM*; FLuc counter: 3.79µM*; Rab9 promoter act: 1.58µM*; ELG1 genotoxic: inconclusive

How did Cc1c(NC(=O)COC(=O)c2cccn2C)c(=O)n(-c2ccccc2)n1C do in these assays?
ELG1 genotoxic: 3.0%

What do the screens show for `COc1cccc(-n2cc(C(=O)NCCc3cccc(C)c3)c3ccccc3c2=O)c1`?
FLuc counter: -10.6%

How did COc1cccc(C(=O)NCc2ccc3c(c2)OCO3)c1OC do in these assays?
NPC1 prom act: -2.2%; FLuc counter: -1.9%; Rab9 promoter act: -0.1%; ELG1 genotoxic: 3.1%

What do the screens show for `Cc1onc(-c2c(F)cccc2Cl)c1C(=O)Nc1sc2c(c1C(N)=O)CCC2`?
SMN2 splice enh: 9.5%; NPC1 prom act: -7.6%; FLuc counter: -2.1%; Rab9 promoter act: -6.2%; ELG1 genotoxic: -11.2%

Results for O=C(N/N=C/c1ccc(N2CCOCC2)s1)c1ccccc1Br ?
SMN2 splice enh: 15.3%; NPC1 prom act: 10.5%; FLuc counter: inconclusive; Rab9 promoter act: 26.1%; ELG1 genotoxic: 4.7%

How did O=C(NC(Cc1ccccc1)C(=O)O)/C(=C/c1cccc([N+](=O)[O-])c1)NC(=O)c1ccco1 (stereo unspecified) do in these assays?
NPC1 prom act: -0.4%; FLuc counter: 1.1%; Rab9 promoter act: -0.9%; ELG1 genotoxic: -0.8%

What do the screens show for `N=C1S/C(=C\c2cn[nH]c2-c2ccc(F)cc2)C(=O)N1c1ccccc1F`?
SMN2 splice enh: 12.6µM*; NPC1 prom act: 3.16µM*; FLuc counter: inconclusive; Rab9 promoter act: 3.98µM*; ELG1 genotoxic: 10.2%

How did O=C(NCc1ccccc1)c1cccc(COc2cccc(Cl)c2)c1 do in these assays?
SMN2 splice enh: 18.6%; NPC1 prom act: inconclusive; FLuc counter: -12.1%; Rab9 promoter act: inconclusive; ELG1 genotoxic: 1.3%

How did CCn1c(/C=C/c2ccccc2Cl)nc2ccccc2c1=O do in these assays?
NPC1 prom act: 20.6%; FLuc counter: 26.9µM*; Rab9 promoter act: 22.1%; ELG1 genotoxic: 6.3%

How did Fc1ccc(-c2ccc(CNCc3ccccn3)o2)cc1 do in these assays?
NPC1 prom act: 27.3%; FLuc counter: 23.9µM*; Rab9 promoter act: 5.1%; ELG1 genotoxic: inconclusive

Results for COc1ccc(Oc2ncc3ncc(=O)n(CCC#N)c3n2)cc1 ?
SMN2 splice enh: 0.2%

Results for CCCCc1ccc(NC(=O)Cn2cnc3c2c(=O)n(C)c(=O)n3C)cc1 ?
SMN2 splice enh: -7.4%; FLuc counter: -1.8%

What do the screens show for `CCN(c1ccccc1)S(=O)(=O)c1nnc(NC(=O)C2CCCCC2)s1`?
FLuc counter: 2.69µM*

What do the screens show for `COc1cc(NC(=O)c2ccc3c(c2)OCCO3)ccc1NC(=O)c1cccs1`?
SMN2 splice enh: 20.4%; NPC1 prom act: 18.4%; FLuc counter: 5.36µM*; Rab9 promoter act: 18.1%; ELG1 genotoxic: 2.4%

How did Cn1c(=O)n(C)c2cc(NS(=O)(=O)c3ccc(Cl)cc3)c(NCc3ccccc3)cc21 do in these assays?
SMN2 splice enh: 7.1%; FLuc counter: 15.1µM*

Results for COc1ccc(Cc2nnc(NC(=O)c3cccs3)s2)cc1 ?
SMN2 splice enh: -7.0%; NPC1 prom act: -0.1%; FLuc counter: inconclusive; Rab9 promoter act: 0.9%; ELG1 genotoxic: inconclusive

Results for CCCc1sc(N/N=C/c2ccccn2)nc1-c1ccc(F)cc1 ?
SMN2 splice enh: -73.7%; NPC1 prom act: -36.1%; FLuc counter: -15.9%; Rab9 promoter act: -31.7%; ELG1 genotoxic: inconclusive

How did O=C(O)CCCn1cc(NC(=O)c2sc3ccccc3c2Cl)cn1 do in these assays?
NPC1 prom act: -2.2%; FLuc counter: 26.9µM*; Rab9 promoter act: -3.9%; ELG1 genotoxic: 3.3%

Results for COc1ccc(NC(=O)c2cc(-c3ccccc3Cl)on2)cc1 ?
NPC1 prom act: inconclusive; FLuc counter: 8.49µM*; Rab9 promoter act: inconclusive; ELG1 genotoxic: 20.6%

How did O=C(NCc1nc2ccccc2[nH]1)C1CCCCC1 do in these assays?
SMN2 splice enh: 2.3%; NPC1 prom act: 3.2%; FLuc counter: 3.7%; Rab9 promoter act: -2.9%; ELG1 genotoxic: 2.6%

What do the screens show for `CCc1ccc(NC(=O)CSc2ccc3nnc(CCNS(=O)(=O)c4ccc(OC)cc4)n3n2)cc1`?
FLuc counter: -9.2%

Results for c1ccc(Nc2nc(-c3ccccn3)cs2)cc1 ?
SMN2 splice enh: 12.6µM*; FLuc counter: 3.79µM*

How did Cc1ccc(-n2ncc3c(N4CCN(C)CC4)ncnc32)cc1 do in these assays?
FLuc counter: 3.01µM*

Results for CCc1ccc(OCC(=O)N(Cc2ccc(C(C)C)cc2)C2CCS(=O)(=O)C2)cc1 (stereo unspecified) ?
SMN2 splice enh: -12.0%; FLuc counter: 1.2%

How did Cc1nc(C)c(C(=O)Nc2ncc([N+](=O)[O-])s2)o1 do in these assays?
SMN2 splice enh: 0.891µM*; NPC1 prom act: inconclusive; FLuc counter: 1.9µM*; Rab9 promoter act: inconclusive; ELG1 genotoxic: inconclusive

Results for N/C(=N\OC(=O)c1ccc2ccccc2c1)c1ccncc1 ?
NPC1 prom act: 1.26µM*; FLuc counter: 1.9µM*; Rab9 promoter act: 1.41µM*; ELG1 genotoxic: 4.61µM*

Results for COc1ccc(OC)c(NC(=O)Cn2c(=O)n(-c3cccc(C)c3)c(=O)c3c2c2cc(C)ccc2n3C)c1 ?
SMN2 splice enh: 3.8%; FLuc counter: 2.1%

Results for Clc1ccc(OCCSc2ncccn2)c(Br)c1 ?
SMN2 splice enh: 12.6µM*; NPC1 prom act: 1.41µM*; FLuc counter: 2.13µM*; Rab9 promoter act: 0.708µM*; ELG1 genotoxic: 2.06µM*

Results for Cc1cccc(/C(N)=N/OC(=O)c2cccs2)c1 ?
SMN2 splice enh: inconclusive; NPC1 prom act: 1.12µM*; FLuc counter: 0.757µM*; Rab9 promoter act: 1.26µM*; ELG1 genotoxic: inconclusive

Results for Nc1[nH]c(N=NC(=O)c2ccccc2O)c2ccccc12 ?
SMN2 splice enh: 11.2µM*; NPC1 prom act: 2.82µM*; FLuc counter: 8.49µM*; Rab9 promoter act: 2µM*; ELG1 genotoxic: 14.6µM*
